# Experimental data reported in PMC7862700, “An all-to-all approach to the identification of sequence-specific readers for epigenetic DNA modifications on cytosine”.
# Tests used:
# Assay in all cases: DAPPL (digital affinity profiling via proximity ligation, sequencing); 10 mM Tris-HCl pH 7.5, 50 mM NaCl, 1 mM DTT, 4% glycerol, room temperature, 30 min; GST-TFs on glutathione beads, 16-mer random dsDNA library, 0.1% formaldehyde crosslink after washing; high values mean tight binding
# FEV = molecular target: T1, FEV (Homo sapiens, UniProt Q99581 1-238); settings: protein: recombinant; tags: N-terminal GST; dsDNA, one strand shown
# T1 sequence: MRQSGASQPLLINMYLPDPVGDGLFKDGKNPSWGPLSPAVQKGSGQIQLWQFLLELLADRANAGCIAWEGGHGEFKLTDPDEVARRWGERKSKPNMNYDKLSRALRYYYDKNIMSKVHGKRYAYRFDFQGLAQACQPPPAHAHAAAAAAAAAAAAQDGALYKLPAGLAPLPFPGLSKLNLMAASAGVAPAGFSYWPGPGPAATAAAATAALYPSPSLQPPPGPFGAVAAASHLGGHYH
# Summary of the method: (§1)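 Human transcription factors carrying a GST fusion were produced in yeast, bound to glutathione beads, tagged with DNA barcodes and pooled together with a tag-only sample. Each pool was held with 200 nmole of a random double-stranded 16-mer DNA library in Tris/NaCl/DTT/glycerol buffer for 30 min at room temperature, then washed, crosslinked in 0.1% formaldehyde, proximity-ligated with BsaI/T4 ligase (1 h, 37 °C), PCR-amplified and sequenced on an Illumina NextSeq500. Binding signal is the read frequency of each hexamer for a given factor divided by its frequency in the tag-only sample.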
# ETV5 = ETV5 (Homo sapiens, UniProt P41161 1-510); settings: protein: recombinant; tags: N-terminal GST; dsDNA, one strand shown
# Summary of the method: as §1
# HSF1 = HSF1 (Homo sapiens, UniProt Q00613 1-529); settings: protein: recombinant; tags: N-terminal GST; chain copies: 3; dsDNA, one strand shown
# Summary of the method: as §1
# SPIC = molecular target: T2, SPIC (Homo sapiens, UniProt Q8N5J4 1-248); settings: protein: recombinant; tags: N-terminal GST; dsDNA, one strand shown
# T2 sequence: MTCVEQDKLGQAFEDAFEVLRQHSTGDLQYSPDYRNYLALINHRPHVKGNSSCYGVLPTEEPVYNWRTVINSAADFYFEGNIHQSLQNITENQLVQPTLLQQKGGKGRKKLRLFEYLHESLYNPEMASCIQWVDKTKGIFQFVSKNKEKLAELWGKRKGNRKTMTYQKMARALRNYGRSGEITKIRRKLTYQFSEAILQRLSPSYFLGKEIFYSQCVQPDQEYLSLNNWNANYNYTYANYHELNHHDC
# Summary of the method: as §1
# ELF4 = ELF4 (Homo sapiens, UniProt Q99607 1-663); settings: protein: recombinant; tags: N-terminal GST; dsDNA, one strand shown
# Summary of the method: as §1
# ELK4 = molecular target: T3, ELK4 (Homo sapiens, UniProt P28324-2 1-405); settings: protein: recombinant; tags: N-terminal GST; dsDNA, one strand shown
# T3 sequence: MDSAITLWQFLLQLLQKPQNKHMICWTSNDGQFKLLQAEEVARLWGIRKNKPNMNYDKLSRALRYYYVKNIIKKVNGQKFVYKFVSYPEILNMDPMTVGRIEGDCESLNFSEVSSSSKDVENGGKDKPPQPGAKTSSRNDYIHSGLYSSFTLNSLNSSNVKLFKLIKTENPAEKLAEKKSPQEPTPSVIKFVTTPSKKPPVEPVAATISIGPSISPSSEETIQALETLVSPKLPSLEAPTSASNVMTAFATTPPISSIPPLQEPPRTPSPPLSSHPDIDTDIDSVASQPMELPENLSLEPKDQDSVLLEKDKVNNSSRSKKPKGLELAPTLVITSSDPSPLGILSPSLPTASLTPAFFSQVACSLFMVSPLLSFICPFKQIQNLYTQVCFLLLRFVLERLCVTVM
# Summary of the method: as §1
# ETV2 = molecular target: T4, ETV2 (Homo sapiens, UniProt O00321 1-342); settings: protein: recombinant; tags: N-terminal GST; dsDNA, one strand shown
# T4 sequence: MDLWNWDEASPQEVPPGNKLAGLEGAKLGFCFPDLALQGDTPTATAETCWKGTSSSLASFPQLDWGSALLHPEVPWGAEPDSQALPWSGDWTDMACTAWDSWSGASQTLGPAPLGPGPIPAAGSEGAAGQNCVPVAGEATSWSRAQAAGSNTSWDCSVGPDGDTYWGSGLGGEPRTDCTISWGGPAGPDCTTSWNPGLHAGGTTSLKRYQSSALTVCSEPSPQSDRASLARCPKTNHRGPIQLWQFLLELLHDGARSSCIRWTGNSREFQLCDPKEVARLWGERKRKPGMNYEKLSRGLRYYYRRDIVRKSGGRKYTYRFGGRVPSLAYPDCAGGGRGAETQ
# Summary of the method: as §1
# ELF3 = molecular target: T5, ELF3 (Homo sapiens, UniProt P78545 1-371); settings: protein: recombinant; tags: N-terminal GST; dsDNA, one strand shown
# T5 sequence: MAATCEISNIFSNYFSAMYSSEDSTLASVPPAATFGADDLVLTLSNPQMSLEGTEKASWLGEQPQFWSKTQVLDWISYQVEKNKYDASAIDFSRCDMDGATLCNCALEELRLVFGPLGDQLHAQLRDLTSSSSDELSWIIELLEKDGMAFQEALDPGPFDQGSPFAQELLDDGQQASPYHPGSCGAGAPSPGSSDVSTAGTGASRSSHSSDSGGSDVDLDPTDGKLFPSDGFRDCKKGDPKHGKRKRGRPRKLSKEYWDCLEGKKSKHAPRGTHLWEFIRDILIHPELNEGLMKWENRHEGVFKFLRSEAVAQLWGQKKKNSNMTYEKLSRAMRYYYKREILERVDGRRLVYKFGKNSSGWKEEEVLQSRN
# Summary of the method: as §1
# CRX = CRX (Homo sapiens, UniProt O43186 1-299); settings: protein: recombinant; tags: N-terminal GST; dsDNA, one strand shown
# Summary of the method: as §1
# ETV1 = ETV1 (Homo sapiens, UniProt P50549 1-477); settings: protein: recombinant; tags: N-terminal GST; dsDNA, one strand shown
# Summary of the method: as §1
# ERF = molecular target: T6, ERF (Homo sapiens, UniProt P50548 1-548); settings: protein: recombinant; tags: N-terminal GST; dsDNA, one strand shown
# T6 sequence: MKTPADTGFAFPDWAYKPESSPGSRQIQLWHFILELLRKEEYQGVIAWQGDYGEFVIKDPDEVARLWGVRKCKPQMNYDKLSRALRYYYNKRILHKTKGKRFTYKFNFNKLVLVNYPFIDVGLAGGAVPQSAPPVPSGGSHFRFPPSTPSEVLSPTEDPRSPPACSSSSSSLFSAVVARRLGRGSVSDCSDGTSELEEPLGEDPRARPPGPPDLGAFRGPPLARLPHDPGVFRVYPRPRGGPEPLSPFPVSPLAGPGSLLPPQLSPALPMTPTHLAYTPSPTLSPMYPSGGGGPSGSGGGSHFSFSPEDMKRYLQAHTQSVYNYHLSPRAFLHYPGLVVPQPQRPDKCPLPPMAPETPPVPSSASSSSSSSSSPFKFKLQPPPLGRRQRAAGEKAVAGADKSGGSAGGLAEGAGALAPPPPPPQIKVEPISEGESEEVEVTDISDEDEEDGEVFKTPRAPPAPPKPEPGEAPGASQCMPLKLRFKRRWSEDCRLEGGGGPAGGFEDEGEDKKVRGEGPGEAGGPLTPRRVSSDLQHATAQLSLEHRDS
# Summary of the method: as §1
# ETV3L = molecular target: T7, ETV3L (Homo sapiens, UniProt Q6ZN32 1-361); settings: protein: recombinant; tags: N-terminal GST; dsDNA, one strand shown
# T7 sequence: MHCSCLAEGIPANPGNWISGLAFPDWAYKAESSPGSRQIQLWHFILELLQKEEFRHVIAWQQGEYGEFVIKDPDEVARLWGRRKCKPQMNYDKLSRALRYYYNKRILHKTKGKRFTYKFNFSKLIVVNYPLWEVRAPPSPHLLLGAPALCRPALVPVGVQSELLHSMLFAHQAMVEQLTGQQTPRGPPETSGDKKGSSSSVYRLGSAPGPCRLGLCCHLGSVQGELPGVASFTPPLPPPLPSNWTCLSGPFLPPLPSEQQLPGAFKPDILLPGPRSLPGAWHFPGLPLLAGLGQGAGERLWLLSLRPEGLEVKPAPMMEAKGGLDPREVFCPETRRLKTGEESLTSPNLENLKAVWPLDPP
# Summary of the method: as §1
# ETS2 = molecular target: T8, ETS2 (Homo sapiens, UniProt P15036 1-469); settings: protein: recombinant; tags: N-terminal GST; dsDNA, one strand shown
# T8 sequence: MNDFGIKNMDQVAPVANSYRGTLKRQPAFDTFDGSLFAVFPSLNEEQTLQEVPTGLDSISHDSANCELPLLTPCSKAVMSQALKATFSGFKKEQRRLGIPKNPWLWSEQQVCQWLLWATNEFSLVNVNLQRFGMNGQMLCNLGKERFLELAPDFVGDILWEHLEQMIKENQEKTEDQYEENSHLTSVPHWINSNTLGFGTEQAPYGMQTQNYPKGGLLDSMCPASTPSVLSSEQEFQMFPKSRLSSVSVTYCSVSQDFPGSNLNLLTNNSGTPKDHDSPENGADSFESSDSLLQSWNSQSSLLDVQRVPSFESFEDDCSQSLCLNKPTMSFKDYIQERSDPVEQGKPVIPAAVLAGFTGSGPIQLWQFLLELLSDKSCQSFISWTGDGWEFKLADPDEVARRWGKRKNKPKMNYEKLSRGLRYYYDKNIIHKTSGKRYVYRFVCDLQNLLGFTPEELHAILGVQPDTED
# Summary of the method: as §1
# SPDEF = molecular target: T9, SPDEF (Homo sapiens, UniProt O95238 1-335); settings: protein: recombinant; tags: N-terminal GST; dsDNA, one strand shown
# T9 sequence: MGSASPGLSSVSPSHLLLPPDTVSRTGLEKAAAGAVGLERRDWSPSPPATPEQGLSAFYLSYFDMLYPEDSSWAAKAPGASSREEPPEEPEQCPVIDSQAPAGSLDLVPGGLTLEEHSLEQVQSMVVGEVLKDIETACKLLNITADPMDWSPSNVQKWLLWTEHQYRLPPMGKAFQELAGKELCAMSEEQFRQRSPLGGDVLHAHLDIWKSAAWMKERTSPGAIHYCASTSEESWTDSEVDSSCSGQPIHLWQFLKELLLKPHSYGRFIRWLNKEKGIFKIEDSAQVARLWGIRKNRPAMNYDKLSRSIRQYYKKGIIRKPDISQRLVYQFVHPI
# Summary of the method: as §1
# ETV7 = molecular target: T10, ETV7 (Homo sapiens, UniProt Q9Y603 1-341); settings: protein: recombinant; tags: N-terminal GST; dsDNA, one strand shown
# T10 sequence: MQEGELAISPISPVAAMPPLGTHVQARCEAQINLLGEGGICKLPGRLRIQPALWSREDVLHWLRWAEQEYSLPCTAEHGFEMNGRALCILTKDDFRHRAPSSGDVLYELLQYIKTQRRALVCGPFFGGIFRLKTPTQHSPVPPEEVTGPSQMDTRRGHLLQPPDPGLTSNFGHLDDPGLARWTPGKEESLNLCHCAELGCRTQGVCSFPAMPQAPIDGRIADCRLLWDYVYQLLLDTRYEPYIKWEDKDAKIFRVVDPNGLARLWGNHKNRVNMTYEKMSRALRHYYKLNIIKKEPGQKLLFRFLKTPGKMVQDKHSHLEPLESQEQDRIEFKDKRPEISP
# Summary of the method: as §1
# ELF5 = molecular target: T11, ELF5 (Homo sapiens, UniProt Q9UKW6-2 1-255); settings: protein: recombinant; tags: N-terminal GST; dsDNA, one strand shown
# T11 sequence: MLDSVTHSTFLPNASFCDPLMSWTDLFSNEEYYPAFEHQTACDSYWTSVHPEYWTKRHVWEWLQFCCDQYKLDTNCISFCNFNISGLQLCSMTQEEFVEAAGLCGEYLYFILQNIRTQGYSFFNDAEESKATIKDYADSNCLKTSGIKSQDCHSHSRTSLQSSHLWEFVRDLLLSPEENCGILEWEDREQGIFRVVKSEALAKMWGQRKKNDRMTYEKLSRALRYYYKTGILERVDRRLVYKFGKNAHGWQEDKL
# Summary of the method: as §1
# ETV3 = molecular target: T12, ETV3 (Homo sapiens, UniProt P41162-2 1-143); settings: protein: recombinant; tags: N-terminal GST; dsDNA, one strand shown
# T12 sequence: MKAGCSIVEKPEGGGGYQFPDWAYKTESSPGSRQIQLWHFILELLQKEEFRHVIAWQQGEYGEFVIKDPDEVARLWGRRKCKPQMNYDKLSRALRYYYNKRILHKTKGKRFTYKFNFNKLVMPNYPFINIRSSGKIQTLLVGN
# Summary of the method: as §1
# ETV6 = ETV6 (Homo sapiens, UniProt P41212 1-452); settings: protein: recombinant; tags: N-terminal GST; dsDNA, one strand shown
# Summary of the method: as §1
# ELF4, sequence (Q99607 whole entry): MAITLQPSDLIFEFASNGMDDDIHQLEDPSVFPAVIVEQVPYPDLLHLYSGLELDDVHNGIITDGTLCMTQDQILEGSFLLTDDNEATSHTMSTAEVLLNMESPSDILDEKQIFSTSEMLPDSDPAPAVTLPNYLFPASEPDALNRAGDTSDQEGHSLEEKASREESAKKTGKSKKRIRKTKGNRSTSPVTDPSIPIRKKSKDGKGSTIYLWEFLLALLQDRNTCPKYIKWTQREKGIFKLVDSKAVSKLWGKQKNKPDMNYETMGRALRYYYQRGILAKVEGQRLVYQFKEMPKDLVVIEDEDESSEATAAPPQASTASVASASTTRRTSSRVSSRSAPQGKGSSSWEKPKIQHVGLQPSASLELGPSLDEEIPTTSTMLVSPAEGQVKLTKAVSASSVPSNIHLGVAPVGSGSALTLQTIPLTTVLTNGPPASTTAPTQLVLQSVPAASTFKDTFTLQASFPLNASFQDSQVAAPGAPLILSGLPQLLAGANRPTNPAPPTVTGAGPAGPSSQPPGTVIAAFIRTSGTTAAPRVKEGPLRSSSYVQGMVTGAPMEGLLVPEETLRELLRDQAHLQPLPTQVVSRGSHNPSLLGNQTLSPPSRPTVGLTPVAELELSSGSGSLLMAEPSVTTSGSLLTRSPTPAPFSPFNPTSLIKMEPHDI
# HSF1, sequence (Q00613 whole entry): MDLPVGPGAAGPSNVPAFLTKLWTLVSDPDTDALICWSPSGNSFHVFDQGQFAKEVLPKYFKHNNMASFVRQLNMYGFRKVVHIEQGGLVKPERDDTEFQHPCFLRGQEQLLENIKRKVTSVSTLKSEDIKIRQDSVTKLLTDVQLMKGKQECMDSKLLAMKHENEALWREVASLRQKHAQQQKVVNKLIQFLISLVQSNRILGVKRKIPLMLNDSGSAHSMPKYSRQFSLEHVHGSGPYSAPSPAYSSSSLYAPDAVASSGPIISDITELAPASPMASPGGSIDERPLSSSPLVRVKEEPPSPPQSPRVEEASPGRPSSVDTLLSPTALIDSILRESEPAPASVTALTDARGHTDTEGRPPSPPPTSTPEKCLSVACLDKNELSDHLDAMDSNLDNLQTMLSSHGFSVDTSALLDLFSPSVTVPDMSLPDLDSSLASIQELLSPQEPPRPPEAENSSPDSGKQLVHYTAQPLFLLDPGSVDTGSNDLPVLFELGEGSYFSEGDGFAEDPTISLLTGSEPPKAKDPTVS
# ETV5, sequence (P41161 whole entry): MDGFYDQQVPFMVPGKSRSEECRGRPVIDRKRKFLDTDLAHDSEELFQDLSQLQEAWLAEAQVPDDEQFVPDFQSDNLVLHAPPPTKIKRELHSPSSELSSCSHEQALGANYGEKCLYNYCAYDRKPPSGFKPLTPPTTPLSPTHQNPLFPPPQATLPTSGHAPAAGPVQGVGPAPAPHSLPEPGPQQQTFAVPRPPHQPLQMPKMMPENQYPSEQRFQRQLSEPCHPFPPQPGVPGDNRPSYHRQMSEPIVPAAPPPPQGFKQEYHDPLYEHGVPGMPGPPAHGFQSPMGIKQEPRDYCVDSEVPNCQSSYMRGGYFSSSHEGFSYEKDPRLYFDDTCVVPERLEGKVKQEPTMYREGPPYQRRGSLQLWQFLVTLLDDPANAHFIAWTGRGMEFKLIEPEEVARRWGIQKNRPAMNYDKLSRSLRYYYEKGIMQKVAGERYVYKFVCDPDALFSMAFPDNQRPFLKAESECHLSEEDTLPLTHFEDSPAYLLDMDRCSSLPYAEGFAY
# ETV1, sequence (P50549 whole entry): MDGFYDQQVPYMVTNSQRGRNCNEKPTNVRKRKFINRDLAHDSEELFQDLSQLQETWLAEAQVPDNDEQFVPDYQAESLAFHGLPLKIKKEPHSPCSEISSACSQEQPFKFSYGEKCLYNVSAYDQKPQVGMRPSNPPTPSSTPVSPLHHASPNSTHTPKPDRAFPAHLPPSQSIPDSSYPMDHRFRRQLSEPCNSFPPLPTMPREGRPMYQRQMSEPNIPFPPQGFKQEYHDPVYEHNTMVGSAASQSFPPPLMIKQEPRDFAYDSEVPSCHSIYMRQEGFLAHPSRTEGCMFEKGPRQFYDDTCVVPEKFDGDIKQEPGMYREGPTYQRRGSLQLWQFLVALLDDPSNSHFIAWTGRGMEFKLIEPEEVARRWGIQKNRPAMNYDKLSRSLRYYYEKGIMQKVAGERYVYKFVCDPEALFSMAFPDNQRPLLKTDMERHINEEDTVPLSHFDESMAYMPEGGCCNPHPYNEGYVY
# CRX, sequence (O43186 whole entry): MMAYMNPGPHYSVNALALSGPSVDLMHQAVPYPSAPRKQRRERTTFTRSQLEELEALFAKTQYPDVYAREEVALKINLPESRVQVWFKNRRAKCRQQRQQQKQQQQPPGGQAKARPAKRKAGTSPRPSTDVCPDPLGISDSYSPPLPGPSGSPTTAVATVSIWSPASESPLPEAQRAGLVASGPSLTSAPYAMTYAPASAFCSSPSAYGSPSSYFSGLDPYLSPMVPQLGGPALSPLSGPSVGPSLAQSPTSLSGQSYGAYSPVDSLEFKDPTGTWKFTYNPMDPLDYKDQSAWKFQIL
# ETV6, sequence (P41212 whole entry): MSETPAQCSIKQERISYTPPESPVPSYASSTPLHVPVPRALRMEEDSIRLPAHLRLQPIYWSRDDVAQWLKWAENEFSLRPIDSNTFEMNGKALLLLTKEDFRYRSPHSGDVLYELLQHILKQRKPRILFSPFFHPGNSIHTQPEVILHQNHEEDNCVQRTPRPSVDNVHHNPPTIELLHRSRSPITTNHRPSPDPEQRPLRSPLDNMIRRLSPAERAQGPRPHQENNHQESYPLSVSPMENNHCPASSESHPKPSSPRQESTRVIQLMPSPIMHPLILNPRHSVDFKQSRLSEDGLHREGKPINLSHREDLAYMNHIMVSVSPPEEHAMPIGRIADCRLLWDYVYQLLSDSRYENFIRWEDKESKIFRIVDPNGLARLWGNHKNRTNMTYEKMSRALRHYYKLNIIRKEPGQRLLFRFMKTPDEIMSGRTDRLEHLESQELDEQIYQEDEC
sequence,measurement,setting,value
CCTGGA,binding signal,FEV,"1.27 fold enrichment (6-mer frequency, TF over GST control)"
same,binding signal,ETV5,"1.47 fold enrichment (6-mer frequency, TF over GST control)"
same,binding signal,HSF1,"1.77 fold enrichment (6-mer frequency, TF over GST control)"
same,binding signal,SPIC,"1.42 fold enrichment (6-mer frequency, TF over GST control)"
same,binding signal,ELF4,"1.47 fold enrichment (6-mer frequency, TF over GST control)"
same,binding signal,ELK4,"1.38 fold enrichment (6-mer frequency, TF over GST control)"
same,binding signal,ETV2,"1.51 fold enrichment (6-mer frequency, TF over GST control)"
same,binding signal,ELF3,"1.12 fold enrichment (6-mer frequency, TF over GST control)"
same,binding signal,CRX,"1.41 fold enrichment (6-mer frequency, TF over GST control)"
same,binding signal,ETV1,"1.41 fold enrichment (6-mer frequency, TF over GST control)"
same,binding signal,ERF,"1.32 fold enrichment (6-mer frequency, TF over GST control)"
same,binding signal,ETV3L,"1.49 fold enrichment (6-mer frequency, TF over GST control)"
same,binding signal,ETS2,"1.52 fold enrichment (6-mer frequency, TF over GST control)"
same,binding signal,SPDEF,"1.57 fold enrichment (6-mer frequency, TF over GST control)"
same,binding signal,ETV7,"1.34 fold enrichment (6-mer frequency, TF over GST control)"
same,binding signal,ELF5,"1.74 fold enrichment (6-mer frequency, TF over GST control)"
same,binding signal,ETV3,"1.37 fold enrichment (6-mer frequency, TF over GST control)"
same,binding signal,ETV6,"1.44 fold enrichment (6-mer frequency, TF over GST control)"
